MBNL1-CUG inh: MBNL1-poly(CUG) RNA binding inhibition | TR-FRET MBNL1-His/biotin-(CUG)12 binding, 665/545 ratio | Potency, µM (highest dose often 57.5 µM), without a hit: at the top dose activity change, negative = inhibition, hits mostly inhibitors | 280,000 compounds, 0.036% hits | AID 2675; active = well fitted inhibition curve with a large enough effect in the signal ratio, with a control signal flat, not every such curve was filed as active; inconclusive = small, poorly fitted or top-dose-only effect, or effect the other way, or a change in a side signal; inactive = no such curve, though single readings can be large or run the other way; the % refers to the signal ratio; note: potency is the fitted concentration of half-maximal effect; % is set by controls: 0 for no effect and ±100 for the full control effect
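MBNL1-His + Biotin-(CUG)12, cpd titration 92 nM–58 uM; Tb anti-His Ab 0.055 ng/ul, SA-XL665 5 nM (final); 60 min RT; ratiometric 665/545 nm, Ex 340 nm; normalized to buffer and full-complex controls.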
PLK1 PBD inh: PLK1 (human) polo-box domain binding inhibition. Plk1 PBD binding of FITC phosphopeptide, fluorescence polarization. Potency, µM, inactives show max response, negative = inhibition, hits mostly inhibitors. 360,000 compounds, 2.8% hits; note: potency is the fitted concentration of half-maximal effect; series mostly up to about 57 µM; % is set by controls: 0 for no effect and ±100 for the full control effect; nearly all actives have a fitted effect of over 65% in size
CBFb-RUNX1 inh: CBF-beta/RUNX1 interaction disruption | Q01196+Q13951 | AlphaScreen CBFb-His/RUNX1-biotin binding, biochemical | Potency, µM (titrated, usually from 59.8 µM), for inactives: at the highest dose activity, negative = inhibition, most hits filed as inhibitors | 230,000 tested, under 10 active | AID 1477; note: % of control where 0% means no effect
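Inhibition was taken as any reduction in AlphaScreen signal from the CBF-beta–RUNX1 pair (His and biotin tags, 30 nM each), measured after compound (15 min) and bead (90 min) incubations at room temperature.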
KCNH2 WT inh: blocks the wildtype human KCNH2 potassium channel; Q12809; 340,000 compounds, 0.37% hits; activity change, % at 1.84 µM; U2OS, BacMam KCNH2, thallium flux FluxOr; active compounds read low;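 active = maximum activity change below -70%; inconclusive = maximum activity change between -70% and -50%; inactive = maximum activity change above -50%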; note: % is set by controls: 0 for no effect and ±100 for the full control effect
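U2OS cells were transduced with wild-type KCNH2 virus (2.03 x 10^8 / mL) for 4 h at room temperature, then cultured overnight at 37 C. Thallium flux was read with FluxOr dye. Rate constants were normalized to DMSO controls.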
VDR inh: inhibitors of human vitamin D receptor | P11473 | VDR-SRC2-3 peptide fluorescence polarization, 2 h | Potency, µM, without a hit: max response, negative = inhibition, hits mostly inhibitors | 400,000 compounds, 0.93% hits; note: potency is the fitted concentration of half-maximal effect; % is set by controls: 0 for no effect and ±100 for the full control effect
Target sequence (P11473 whole entry, looked up): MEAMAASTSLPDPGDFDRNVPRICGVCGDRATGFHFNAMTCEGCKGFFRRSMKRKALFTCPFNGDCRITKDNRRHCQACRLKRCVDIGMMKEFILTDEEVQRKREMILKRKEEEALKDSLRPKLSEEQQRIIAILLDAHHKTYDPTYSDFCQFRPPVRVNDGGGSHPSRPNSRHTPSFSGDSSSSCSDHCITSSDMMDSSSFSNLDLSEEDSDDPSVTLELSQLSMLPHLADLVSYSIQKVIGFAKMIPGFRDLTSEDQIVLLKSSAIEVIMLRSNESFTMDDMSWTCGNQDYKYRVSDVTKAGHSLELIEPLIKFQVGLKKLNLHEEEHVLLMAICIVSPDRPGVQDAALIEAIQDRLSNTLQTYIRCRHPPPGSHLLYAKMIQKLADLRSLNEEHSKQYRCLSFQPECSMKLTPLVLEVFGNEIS
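After 23 nl compound addition and a short centrifugation, plates sat for 2 hours at ambient temperature; polarization of fluorescence then indicated loss of VDR binding to peptide SRC2-3.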
KCNH2 3.1 inh: KCNH2 3.1 (human) potassium channel inhibition. U2OS KCNH2 3.1, thallium flux FluxOr; active compounds read low. 340,000 compounds, 0.95% hits. activity change, % (tested at about 1.8 µM). AID 720553;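 active = maximum activity change below -70%; inconclusive = maximum activity change from -70% to -50%; inactive = maximum activity change above -50%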;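 note: thallium influx rate constant from kinetic fluorescence after stimulation buffer; % is set by controls: 0 for no effect and ±100 for the full control effect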
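Thallium flux via FluxOr fluorescence (Red40 quencher, 45 min loading) in U2OS cells virally expressing the KCNH2 3.1 isoform (1.77 x 10^8 /mL virus, overnight at 37 C). Rate constants from 2-min kinetic reads post-stimulation, normalised to positive and negative controls.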
MBNL1 TRFRET: confirmation of inhibitors of human MBNL1-poly(CUG) RNA binding. shares compounds with MBNL1-CUG inh. TR-FRET MBNL1-His / biotin-(CUG)12 binding, 60 min. 140 compounds, 50% hits. AID 493199. Potency, µM (series often up to 57.6 µM), without a hit: top-dose activity change, negative = inhibition, usual class: inhibitors
MBNL1-CUG Alpha: blocks MBNL1 binding to (CUG)12 RNA in AlphaScreen | AID 493205 | Potency, µM (titrated, usually from 57.7 µM), without a hit: at the top dose activity, negative = inhibition, hits mostly inhibitors | AlphaScreen MBNL1-His / biotin-(CUG)12 binding | 140 compounds, 30% hits | shares compounds with MBNL1-CUG inh
Menin-MLL HTRF: hit in HTRF counterscreen for MBNL1-poly(CUG) binding inhibitors; shares compounds with MBNL1-CUG inh; His-Menin/biotin-MLL peptide TR-FRET counterscreen; Potency, µM (top dose mostly 57.6 µM), for the others: at the top dose activity, negative = inhibition, hits mostly inhibitors; 120 compounds, 20% hits; AID 651843
Starred values were filed as active, the others as inactive; ? = inconclusive; nt = not tested or not shown. An excerpt weighted towards active compounds, which were near 3.8% of everything screened. Unless noted, calls come from the whole dose curve; as a rule, active = well fitted curve in the direction sought with a large enough effect; inconclusive = small, poorly fitted or top-dose-only effect, or another doubt; inactive = no such curve, though single readings can be large; an effect the other way counts as inactive or inconclusive.

SMILES	MBNL1-CUG inh	PLK1 PBD inh	CBFb-RUNX1 inh	KCNH2 WT inh	VDR inh	KCNH2 3.1 inh	MBNL1 TRFRET	MBNL1-CUG Alpha	Menin-MLL HTRF
CCCCCn1c(=O)[nH]c2cc(C(=O)N3CCN(c4cc(Cl)ccc4C)CC3)ccc2c1=O	nt	nt	nt	nt	3.7%	nt	nt	nt	nt
CCOc1ccc(C(=O)NCCS(=O)(=O)N2CCN(c3ccccc3F)CC2)cc1OCC	nt	nt	nt	nt	8.1%	nt	nt	nt	nt
COc1ccc(CCNC(=O)C2CC(=O)N(c3ccc(F)cc3)C2)cc1OC (stereo unspecified)	0.794µM*	-2.9%	0.2%	0.1	7.6%	14.0	-8.7%	-8.1%	-0.2%
Cc1cc(N)c2cc(NC(=O)Nc3ccc4nc(C)cc(N)c4c3)ccc2n1	nt	nt	nt	nt	-4.3%	nt	nt	nt	20.6µM*
CCOC(=O)CCCCC(=O)c1[nH]c(=O)[nH]c1CSc1nc(C)cc(C)n1	31.6µM*	-3.2%	-12.5%	18.4	4.1%	-7.8	25.9µM*	4.11µM*	-22.3%
O=C(CC1N=C2c3ccccc3N=C(SCc3ccccc3F)N2C1=O)NCc1ccc2c(c1)OCO2 (stereo unspecified)	nt	nt	nt	nt	13.1%	nt	nt	nt	nt
OCCC1CN(Cc2cccn2-c2nccs2)CCN1Cc1ccccc1 (stereo unspecified)	-5.1%	-7.3%	0.5%	13.7	-8.7%	-40.7	nt	nt	nt
O=C(OCC1OC(OC(=O)c2cc(O)c(O)c(OC(=O)c3cc(O)c(O)c(O)c3)c2)[C@@H](OC(=O)c2cc(O)c(O)c(OC(=O)c3cc(O)c(O)c(O)c3)c2)C(OC(=O)c2cc(O)c(O)c(OC(=O)c3cc(O)c(O)c(O)c3)c2)C1OC(=O)c1cc(O)c(O)c(OC(=O)c2cc(O)c(O)c(O)c2)c1)c1cc(O)c(O)c(OC(=O)c2cc(O)c(O)c(O)c2)c1 (stereo partly specified)	nt	nt	nt	nt	12.6µM*	nt	0.41µM*	0.0291µM*	nt
OC(COc1ccccc1CNCc1cccnc1)CN1CCc2ccccc2C1 (stereo unspecified)	12.6µM*	-5.5%	11.6%	12.8	-2.8%	-8.2	16.3µM*	?	?
Cc1ccc(/C=c2/sc3n(c2=O)CCCN=3)o1	35.3%	1.7%	-20.7%	0.8	-12.7%	3.0	?	-12.9%	34.6%
Cc1cc(C)c(NC(=O)Nc2ccccc2)c(C)n1	nt	-7.1%	nt	-1.7	10.9%	13.9	nt	nt	nt
O=C(N/N=C/c1c(Cl)cccc1Cl)c1ccc(F)cc1	16.0%	1.7%	0.8%	4.1	8.4%	-4.7	nt	nt	nt
CCOC(=O)CCCCC(=O)c1[nH]c(=O)[nH]c1CN1CCOCC1	2.24µM*	1.8%	-14.1%	-2.2	0.4%	-6.8	4.11µM*	0.919µM*	16.3µM*
CCOC(=O)C1=C(C)N(c2ccccc2)C(=O)/C1=C\c1ccc(O)c(OC)c1	11.9%	?	3.5%	3.8	?	-3.9	nt	nt	nt
O=C(Nc1cc(C(=O)Nc2ccc(S(=O)(=O)O)cc2S(=O)(=O)O)cc(C(=O)Nc2ccc(S(=O)(=O)O)cc2S(=O)(=O)O)c1)Nc1cc(C(=O)Nc2ccc(S(=O)(=O)O)cc2S(=O)(=O)O)cc(C(=O)Nc2ccc(S(=O)(=O)O)cc2S(=O)(=O)O)c1	nt	nt	1.3%	nt	-8.1%	nt	20µM*	28.2µM*	nt
